Measurements as given in PubChem BioAssay AID1159580 (chemical genetic matrix, 2015).
Where “and” joins values, the source holds several entries; their conditions need not be identical. Equal entries are not always repeated. Hit rate of the full screen: of about 5,500 compounds, about 2,000 (36%) were called active. Another 18% or so got no clear call; they are omitted. Cut-off read from the data, not from the text of the source: active = normalized growth mostly below about 0.91 (no sharp cut-off); inconclusive = no clear call, values can overlap the other calls; inactive = mostly above about 0.92. The list shows a part of the results.

Experiment: chemical genetic growth profiling, strain panel (AID 1159580);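 note: tested at 20 µM; growth read once vehicle control cultures reached saturation at 30 °C; 1 = growth at the plate median or of vehicle wells; lower values mean less growth of the strain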
Details: S. cerevisiae deletion strains, growth OD

Measured: normalized growth

Cc1cccc(Nc2ccccc2C(=O)O)c1C
active: locus YAL013W, strain DEP1, stronger effect = lower value 0.89 | locus YAL030W, strain snc1, stronger effect = lower value 0.913 | locus YBR171W, strain sec66, stronger effect = lower value 0.843 | locus YBR229C, strain ROT2, stronger effect = lower value 0.912 | locus YBR279W, strain paf1, stronger effect = lower value 0.921 | locus YCL016C, strain dcc1, stronger effect = lower value 0.913 | locus YCL029C, strain bik1, stronger effect = lower value 0.907 | locus YCL061C, strain MRC1, stronger effect = lower value 0.894 | locus YCL069W, strain vba3, stronger effect = lower value 0.912 | locus YCR088W, strain abp1, stronger effect = lower value 0.895 | locus YDL040C, strain nat1, stronger effect = lower value 0.92 | locus YDL192W, strain arf1, stronger effect = lower value 0.834 | locus YDR001C, strain nth1, stronger effect = lower value 0.893 | locus YDR101C, strain arx1, stronger effect = lower value 0.885 | locus YDR137W, strain rgp1, stronger effect = lower value 0.739 | locus YDR150W, strain NUM1, stronger effect = lower value 0.894 | locus YDR162C, strain NBP2, stronger effect = lower value 0.806 | locus YDR297W, strain sur2, stronger effect = lower value 0.912 | locus YDR318W, strain mcm21, stronger effect = lower value 0.882 | locus YDR388W, stronger effect = lower value 0.869 | locus YDR392W, strain spt3, stronger effect = lower value 0.593 | locus YDR502C, strain sam2, stronger effect = lower value 0.864 | locus YEL037C, strain rad23, stronger effect = lower value 0.909 | locus YEL061C, strain CIN8 (second series), stronger effect = lower value 0.887 | locus YEL061C, strain CIN8, stronger effect = lower value 0.904 | locus YER016W, strain bim1, stronger effect = lower value 0.918 | locus YER110C, stronger effect = lower value 0.859 | locus YER111C, strain swi4, stronger effect = lower value 0.907 | locus YER155C, strain BEM2, stronger effect = lower value 0.868 | locus YER167W, strain BCK2, stronger effect = lower value 0.867 | locus YGL086W, strain mad1, stronger effect = lower value 0.884 | locus YGL167C, strain pmr1, stronger effect = lower value 0.851 | locus YGL253W, strain hxk2, stronger effect = lower value 0.897 | locus YGR135W, strain pre9, stronger effect = lower value 0.858 | locus YGR229C, strain SMI1, stronger effect = lower value 0.729 | locus YHR027C, strain rpn1, stronger effect = lower value 0.906 | locus YHR079C, strain IRE1 (second series), stronger effect = lower value 0.887 | locus YHR094C, strain hxt1, stronger effect = lower value 0.872 | locus YHR129C, strain ARP1, stronger effect = lower value 0.911 | locus YHR200W, strain rpn10, stronger effect = lower value 0.872 | locus YIR030C, strain dcg1, stronger effect = lower value 0.863 | locus YJL092W, strain hpr5, stronger effect = lower value 0.908 | locus YJL095W, strain BCK1 (second series), stronger effect = lower value 0.918 | locus YJL129C, strain trk1, stronger effect = lower value 0.697 | locus YJL134W, strain LCB3, stronger effect = lower value 0.894 | locus YJL154C, strain vps35, stronger effect = lower value 0.904 | locus YJL168C, strain set2, stronger effect = lower value 0.868 | locus YJL187C, strain SWE1, stronger effect = lower value 0.922 | locus YJR066W, strain TOR1, stronger effect = lower value 0.81
0.907 (active) and 0.891 (inactive): locus YHR030C, strain SLT2, stronger effect = lower value
inactive: locus YAL021C, strain ccr4, stronger effect = lower value 0.934 | locus YAL026C, strain drs2, stronger effect = lower value 0.929 | locus YBL061C, strain skt5, stronger effect = lower value 0.924 | locus YBR009C, strain hhf1, stronger effect = lower value 0.951 | locus YBR021W, strain FUR4, stronger effect = lower value 0.853 | locus YBR023C, strain chs3, stronger effect = lower value 0.919 | locus YBR231C, strain swc5, stronger effect = lower value 0.915 | locus YCL011C, strain gbp2, stronger effect = lower value 0.922 | locus YDL005C, strain med2, stronger effect = lower value 0.946 | locus YDL035C, strain GPR1, stronger effect = lower value 0.921 | locus YDL074C, strain BRE1, stronger effect = lower value 0.898 | locus YDL101C, strain DUN1, stronger effect = lower value 0.994 | locus YDL134C, strain PPH21, stronger effect = lower value 0.904 | locus YDL185W, strain tfp1, stronger effect = lower value 0.984 | locus YDR069C, strain doa4, stronger effect = lower value 0.988 | locus YDR159W, strain sac3, stronger effect = lower value 0.898 | locus YDR195W, strain ref2 1.08 | locus YDR334W, strain swr1, stronger effect = lower value 0.908 | locus YDR335W, strain msn5, stronger effect = lower value 0.923 | locus YEL003W, strain gim4, stronger effect = lower value 0.937 | locus YER015W, strain faa2, stronger effect = lower value 0.936 | locus YER155C, strain BEM2 (second series), stronger effect = lower value 0.904 | locus YFR010W, strain ubp6, stronger effect = lower value 0.986 | locus YGL078C, strain dbp3, stronger effect = lower value 0.959 | locus YGL173C, strain kem1, stronger effect = lower value 0.911 | locus YGL227W, strain vid30, stronger effect = lower value 0.917 | locus YGL240W, strain doc1, stronger effect = lower value 0.967 | locus YGL248W, strain PDE1, stronger effect = lower value 0.936 | locus YGR078C, strain PAC10, stronger effect = lower value 0.897 | locus YGR252W, strain gcn5, stronger effect = lower value 0.854 | locus YHR013C, strain ard1, stronger effect = lower value 0.967 | locus YHR079C, strain IRE1, stronger effect = lower value 0.883 | locus YHR142W, strain chs7, stronger effect = lower value 0.887 | locus YIL066C, strain RNR3, stronger effect = lower value 0.915 | locus YIL073C, strain SPO22, stronger effect = lower value 0.905 | locus YIL125W, strain kgd1, stronger effect = lower value 0.985 | locus YJL095W, strain BCK1, stronger effect = lower value 0.8 and 0.923 | locus YJL115W, strain asf1, stronger effect = lower value 0.908 | locus YJL164C, strain tpk1, stronger effect = lower value 0.948 | locus YJL166W, strain qcr8, stronger effect = lower value 0.929 | locus YJL187C, strain SWE1 (second series), stronger effect = lower value 0.932 | locus YJR043C, strain POL32, stronger effect = lower value 0.942
